We go through nine molecules from PubChem BioAssay (EPA / NIEHS).

Results filed as inconclusive are left out. Active and inactive are the calls of the source. The calls were made as follows: active = hit-call score of the fitted dose curve at least 0.9, where 1 is the maximum; inconclusive = response in the unintended direction; inactive = score below 0.9.

human Androgen Receptor (AR), AR (gene 367), sequence (P10275 whole entry, looked up): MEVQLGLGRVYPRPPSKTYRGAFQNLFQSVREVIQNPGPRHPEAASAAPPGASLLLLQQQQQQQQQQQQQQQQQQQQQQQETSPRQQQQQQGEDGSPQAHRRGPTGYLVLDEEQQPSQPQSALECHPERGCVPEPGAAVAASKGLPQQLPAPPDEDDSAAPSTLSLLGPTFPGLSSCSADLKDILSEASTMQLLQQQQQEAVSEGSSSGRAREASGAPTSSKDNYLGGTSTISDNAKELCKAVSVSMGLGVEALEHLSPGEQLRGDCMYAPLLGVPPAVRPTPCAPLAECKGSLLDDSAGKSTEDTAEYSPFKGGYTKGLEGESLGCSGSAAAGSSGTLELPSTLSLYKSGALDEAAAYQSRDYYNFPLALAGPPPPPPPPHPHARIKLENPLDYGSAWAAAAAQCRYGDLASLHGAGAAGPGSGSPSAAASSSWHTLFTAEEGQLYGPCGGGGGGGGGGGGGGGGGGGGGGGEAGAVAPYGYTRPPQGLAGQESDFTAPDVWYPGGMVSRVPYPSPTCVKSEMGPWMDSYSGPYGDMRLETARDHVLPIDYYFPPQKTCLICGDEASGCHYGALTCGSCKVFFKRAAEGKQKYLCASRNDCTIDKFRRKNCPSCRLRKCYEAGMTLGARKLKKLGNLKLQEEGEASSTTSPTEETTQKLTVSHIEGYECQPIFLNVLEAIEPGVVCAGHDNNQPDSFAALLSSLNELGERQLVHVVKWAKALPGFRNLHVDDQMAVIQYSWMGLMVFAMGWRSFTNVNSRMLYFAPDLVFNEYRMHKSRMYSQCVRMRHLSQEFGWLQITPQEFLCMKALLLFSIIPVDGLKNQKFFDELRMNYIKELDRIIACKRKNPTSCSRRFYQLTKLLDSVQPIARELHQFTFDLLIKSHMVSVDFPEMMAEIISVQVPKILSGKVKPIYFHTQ
rat Thyrotropin Releasing Hormone Receptor (TRH), Trhr (gene 25570), sequence (Q01717 whole entry, looked up): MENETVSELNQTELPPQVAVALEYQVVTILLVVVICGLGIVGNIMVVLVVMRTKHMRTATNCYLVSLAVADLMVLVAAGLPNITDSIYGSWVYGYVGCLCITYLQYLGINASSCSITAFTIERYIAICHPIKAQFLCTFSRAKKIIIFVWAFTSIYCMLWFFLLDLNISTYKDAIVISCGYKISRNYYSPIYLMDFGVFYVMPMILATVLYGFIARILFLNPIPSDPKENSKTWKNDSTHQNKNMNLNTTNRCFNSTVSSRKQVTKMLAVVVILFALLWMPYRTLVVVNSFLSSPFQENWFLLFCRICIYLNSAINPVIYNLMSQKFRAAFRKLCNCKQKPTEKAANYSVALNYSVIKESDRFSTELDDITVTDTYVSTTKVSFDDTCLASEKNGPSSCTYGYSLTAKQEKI

One assay has as its target rat Glutamate, NMDA Agonist Site (GluNMDA), Grin1 (gene 24408) (UniProt P35439). In words: NVS_LGIC_rGluNMDA_Agonist: NovaScreen (NVS) Ligand-Gated Ion Channel Assay for rat Glutamate, NMDA Agonist Site (GluNMDA) (AID 2283327). An outline of the steps:
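Rat forebrain membranes, radioligand binding in the agonist-site protocol; 1 h after dosing; filter-based scintillation counting. Single-concentration duplicate screen at 25 uM, then concentration-response up to 50 uM for actives; gain-of-signal vs DMSO.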
As a reminder, the AC50 is the midpoint of the concentration-response curve, whichever way the signal moves. In the case of `Fc1ccccc1[C@@H](F)COC1CCC(Nc2ncnc3[nH]ncc23)CC1` (stereo not given in full), the AC50 was 616 nM (active). As for `O=c1[nH]c2ccc(S(=O)CCN3CCC(Cc4ccc(F)cc4)CC3)cc2o1` (stereo not given), the molecule was classed as inactive. In the case of `COc1ccc(-n2nc(C(F)F)cc2-c2ccc(S(C)=O)cc2)cc1` (stereo not given), the molecule was called inactive.

A further assay has as its target rat Thyrotropin Releasing Hormone Receptor (TRH), Trhr (gene 25570) (UniProt Q01717). Kind of assay: NVS_GPCR_rTRH: NovaScreen (NVS) G Protein-Coupled Receptor Assay for rat Thyrotropin Releasing Hormone Receptor (TRH) (AID 2283329).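 Also: hit means lower bound tracer signal versus DMSO baseline.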 As for the experimental part: NVS_GPCR_rTRH is a biochemical, single-readout assay that uses extracted gene-proteins from Rat forebrain membranes in a tissue-based cell-free assay. Measurements were taken 4 hours after chemical dosing in a 48-well plate.NVS_GPCR_rTRH is one of one assay component(s) measured or calculated from the NVS_GPCR_rTRH assay. It is designed to make measurements of radioligand binding, a form of binding reporter, as detected with scintillation counting signals by Filter-based radiodetection technology.Data from the assay component NVS_GPCR_rTRH was analyzed into 1 assay endpoint. This assay endpoint, NVS_GPCR_rTRH, was analyzed in the positive analysis fitting direction relative to DMSO as the negative control and baseline of activity. Using a type of binding reporter, loss-of-signal activity can be used to understand changes in the binding as they relate to the gene Trhr. Furthermore, this assay endpoint can be referred to as a primary readout, because the performed assay has only produced 1 assay endpoint. To generalize the intended target to other relatable targets, this assay endpoint is annotated to the gpcr intended target family, where the subfamily is rhodopsin-like receptor.
Binding assays used specific radioligands (tritiated, iodinated) with non-radioactive competitive displacement ligands in agonist or antagonist protocols (as indicated) and various reference compounds and inhibitors to titrate specific binding to receptors and transporters. Most enzyme assays (CYPs, kinases, phosphatases, proteases, HDACs) used recombinant protein and specific substrates (fluorescence mostly, some colorimetric and radioactive) and inhibitors, followed by a biochemical separation of substrate and product. All assays for the biochemical HTS were initially run in duplicate at a single concentration (10 uM for CYP450 assays and 25 uM for all others). […] Each assay was run with positive and negative controls, and concurrent controls on every plate. The follow-up (secondary) screen tested active chemical-pairs in concentration series, as well as a few additional assays not tested in the primary screen, some selected negative inactives, and several cases re-run in the concentration series for confirmatory purposes.
As for `O=C(NS(=O)(=O)/C=C/c1ccccc1)c1ccc(F)cc1Cl`, the AC50 is 2.5 nM (active). For the molecule `CCOC(=O)CC(CC(=O)OCC)(OC(C)=O)C(=O)OCC`, the outcome was inactive.

As for `Cc1[nH]cnc1C[C@H]1CCc2c(C)c3ccccc3n2C1=O`, the molecule was called inactive. In the case of `COc1ccc(-n2nc(C(F)F)cc2-c2ccc(S(C)=O)cc2)cc1` (stereo not given), the result was inactive.

The next assay has as its target human Androgen Receptor (AR), AR (gene 367) (UniProt P10275). Kind of assay: NVS_NR_hAR: NovaScreen (NVS) Nuclear Receptor Binding Assay for human Androgen Receptor (AR) (AID 2283332). An outline of the steps:
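Radioligand competitive binding, scintillation read-out, in cell-free extract from LnCAP, measured 20 h after dosing. Screened first in duplicate at 25 uM, then concentration series for actives; activity fitted against DMSO.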
As to `O=C(O)c1cccc(N(Cc2cccnc2)c2ccc(OC(F)F)c(OC(F)F)c2)c1`, the AC50 was 18.6 nM (active). Take `CCCCCCc1ccc(O)cc1O`: the AC50 was 8250 nM (active).

As for `Oc1ccc2c(c1)-c1ccccc1C2`, the half-maximal activity concentration (AC50) was 6890 nM (active).
